Measured values published in PubChem BioAssay AID1159580 (chemical genetic matrix, 2015).
Several values for one entry are separate records, joined by “and”; a condition that tells them apart may be missing. Identical values can stand only once. The whole screen tested about 5,500 compounds, of which about 2,000 (36%) were called active. About 18% were inconclusive and are not listed. Rule as the data show it: active = normalized growth mostly below about 0.91 (no sharp cut-off); inconclusive = no clear call, values can overlap the other calls; inactive = mostly above about 0.92. The list shows a part of the results.

Test: chemical genetic growth profiling, strain panel (AID 1159580);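 also: tested at 20 µM; growth read once vehicle control cultures reached saturation at 30 °C; 1 = growth at the plate median or of vehicle wells; lower values mean less growth of the strain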
Conditions: S. cerevisiae deletion strains, growth OD

Measured: normalized growth

CCC(C(=O)O)c1ccccc1 (configuration not stated)
inactive: locus YAL013W, strain DEP1, hits give low values 1.01 | locus YAL021C, strain ccr4, hits give low values 0.973 | locus YAL026C, strain drs2, hits give low values 0.992 | locus YAL030W, strain snc1, hits give low values 0.989 | locus YBL061C, strain skt5, hits give low values 0.999 | locus YBR009C, strain hhf1, hits give low values 0.991 | locus YBR021W, strain FUR4, hits give low values 1.01 | locus YBR023C, strain chs3, hits give low values 0.993 | locus YBR171W, strain sec66, hits give low values 0.987 | locus YBR229C, strain ROT2, hits give low values 0.997 | locus YBR231C, strain swc5, hits give low values 1.01 | locus YBR279W, strain paf1, hits give low values 1 | locus YCL011C, strain gbp2, hits give low values 0.979 | locus YCL016C, strain dcc1, hits give low values 0.982 | locus YCL029C, strain bik1, hits give low values 1.01 | locus YCL061C, strain MRC1, hits give low values 0.982 | locus YCL069W, strain vba3, hits give low values 0.993 | locus YCR088W, strain abp1, hits give low values 0.988 | locus YDL005C, strain med2, hits give low values 0.98 | locus YDL035C, strain GPR1, hits give low values 1.03 | locus YDL040C, strain nat1, hits give low values 0.988 | locus YDL074C, strain BRE1, hits give low values 1.02 | locus YDL101C, strain DUN1, hits give low values 1 | locus YDL134C, strain PPH21, hits give low values 1 | locus YDL185W, strain tfp1, hits give low values 0.984 | locus YDL192W, strain arf1, hits give low values 1 | locus YDR001C, strain nth1, hits give low values 0.987 | locus YDR069C, strain doa4, hits give low values 0.999 | locus YDR101C, strain arx1, hits give low values 0.998 | locus YDR137W, strain rgp1, hits give low values 0.97 | locus YDR150W, strain NUM1, hits give low values 1.01 | locus YDR159W, strain sac3, hits give low values 0.964 | locus YDR162C, strain NBP2, hits give low values 1.01 | locus YDR195W, strain ref2 0.98 | locus YDR297W, strain sur2, hits give low values 0.983 | locus YDR318W, strain mcm21, hits give low values 0.994 | locus YDR334W, strain swr1, hits give low values 0.975 | locus YDR335W, strain msn5, hits give low values 1.02 | locus YDR388W, hits give low values 0.996 | locus YDR392W, strain spt3, hits give low values 0.991 | locus YDR502C, strain sam2, hits give low values 1 | locus YEL003W, strain gim4, hits give low values 0.997 | locus YEL037C, strain rad23, hits give low values 0.989 | locus YEL061C, strain CIN8 (second series), hits give low values 0.998 | locus YEL061C, strain CIN8, hits give low values 1.01 | locus YER015W, strain faa2, hits give low values 0.992 | locus YER016W, strain bim1, hits give low values 0.976 | locus YER110C, hits give low values 1 | locus YER111C, strain swi4, hits give low values 0.979 | locus YER155C, strain BEM2 (second series), hits give low values 0.975 | locus YER155C, strain BEM2, hits give low values 1.01 | locus YER167W, strain BCK2, hits give low values 1 | locus YFR010W, strain ubp6, hits give low values 0.995 | locus YGL078C, strain dbp3, hits give low values 0.979 | locus YGL086W, strain mad1, hits give low values 0.998 | locus YGL167C, strain pmr1, hits give low values 1 | locus YGL173C, strain kem1, hits give low values 0.997 | locus YGL227W, strain vid30, hits give low values 0.978 | locus YGL240W, strain doc1, hits give low values 1.02 | locus YGL248W, strain PDE1, hits give low values 1 | locus YGL253W, strain hxk2, hits give low values 0.99 | locus YGR078C, strain PAC10, hits give low values 1.02 | locus YGR135W, strain pre9, hits give low values 1.03 | locus YGR229C, strain SMI1, hits give low values 1.01 | locus YGR252W, strain gcn5, hits give low values 0.976 | locus YHR013C, strain ard1, hits give low values 0.963 | locus YHR027C, strain rpn1, hits give low values 1 | locus YHR030C, strain SLT2, hits give low values 1 and 0.961 | locus YHR079C, strain IRE1 (second series), hits give low values 1 | locus YHR079C, strain IRE1, hits give low values 0.959 | locus YHR094C, strain hxt1, hits give low values 0.997 | locus YHR129C, strain ARP1, hits give low values 0.995 | locus YHR142W, strain chs7, hits give low values 1.02 | locus YHR200W, strain rpn10, hits give low values 1 | locus YIL066C, strain RNR3, hits give low values 1.01 | locus YIL073C, strain SPO22, hits give low values 1.03 | locus YIL125W, strain kgd1, hits give low values 0.971 | locus YIR030C, strain dcg1, hits give low values 1.01 | locus YJL092W, strain hpr5, hits give low values 0.979 | locus YJL095W, strain BCK1 (second series), hits give low values 0.985 | locus YJL095W, strain BCK1, hits give low values 1.02 and 0.968 | locus YJL115W, strain asf1, hits give low values 0.984 | locus YJL129C, strain trk1, hits give low values 0.983 | locus YJL134W, strain LCB3, hits give low values 1.01 | locus YJL154C, strain vps35, hits give low values 0.988 | locus YJL164C, strain tpk1, hits give low values 0.98 | locus YJL166W, strain qcr8, hits give low values 0.995 | locus YJL168C, strain set2, hits give low values 0.995 | locus YJL187C, strain SWE1 (second series), hits give low values 1 | locus YJL187C, strain SWE1, hits give low values 0.971 | locus YJR043C, strain POL32, hits give low values 1.03 | locus YJR066W, strain TOR1, hits give low values 0.887
